CHX counter: Cycloheximide Counterscreen for Small Molecule Inhibitors of Shiga Toxin. 300,000 compounds, 12% hits. cell reporter, cycloheximide protein synthesis inhibition counterscreen. max response, %; in the data active = max response mostly above about 13%, no sharp cut-off; inactive = mostly below about 14%; note: read at 38.3 µM for the half of the compounds with a filed dose; 0% is about no effect
SARS PLpro yeast: qHTS of Yeast-based Assay for SARS-CoV PLP; Potency, µM (highest dose often 32.9 µM), for the others: at the highest dose activity, positive = growth rescue, hits mostly activators; AID 485353, 2010; S. cerevisiae expressing SARS-CoV PLpro, growth rescue; 330,000 compounds, 0.19% hits; note: potency is the fitted concentration of half-maximal effect; 0% is about no effect; nearly all actives have a fitted effect of over 55% in size
NS1 function inh: qHTS Assay for Inhibitors of Influenza NS1 Protein Function | Potency, µM (highest dose often 46.1 µM), without a hit: at the highest dose activity, positive = more growth | 270,000 compounds, 0.4% hits | AID 2326, 2010; note: potency is the fitted concentration of half-maximal effect; actives are rising curves; nearly all actives have a fitted effect of over 50% in size
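S. cerevisiae expressing influenza A NS1, grown in glucose, washed, then diluted 1:100 into pH 6.0 -URA galactose medium with 23 nl compound. Growth recovery read as OD600; NS1-free strain serves as control.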
Shiga inhibitor: A qHTS for Small Molecule Inhibitors of Shiga Toxin; Vero cells, Shiga toxin protein synthesis inhibition reporter; inhibition, % at 38.7 µM; 290,000 compounds, 9.2% hits; AID 2315, 2010; in the data active = inhibition mostly above about 28%, no sharp cut-off; inactive = mostly below about 43%; note: 0% is about no effect
The depositor's hits bear a star; u = inconclusive; x = no result shown; + = active, no number; [ ] = remark or other dose. This is a sample that favours compounds with a hit; in the whole collection about 12% have one here. Unless noted, calls come from the whole dose curve.

SMILES | CHX counter | SARS PLpro yeast | NS1 function inh | Shiga inhibitor
COc1cccc(C(=O)NC(=S)Nc2ccc3oc(=O)ccc3c2)c1 | -1.2 | 20.0% | -1.8% | 0.5
C=CCNC(=O)/C(C#N)=C/c1ccc(C(=O)O)cc1 | -1.8 | 1.6% | 2.8% | -6.5
CN(CC(=O)O)Cc1c[nH]c2ccccc12 | x | x | 10.4% | x
COc1ccc(N/N=C(\C#N)C(=N)SCc2ccccc2)cc1 | 8.2 | -22.4% | x | -17.3
O=C(Nc1ccccc1)Nc1cccc2ccccc12 | 18.7* | -1.5% | -0.5% | 26.5
CCCCNC(=O)C1C2C=CC(C2)C1C(=O)O (stereo not drawn) | -4.9 | -5.6% | -11.8% | -9.2
COC(=O)N/N=C/c1cn(CCOc2ccc(OC)cc2)c2ccccc12 | 0.6 | -0.7% | -8.2% | 20.9
CCC(=O)NS(=O)(=O)c1cccnc1Nc1ccccc1Cl | -2.1 | 6.2% | 1.4% | -2.2
c1ccc(CNC2=NCCCC2)cc1 | -2.6 | 0.4% | -18.8% | -2.3
CCOc1ncccc1-c1nc(-c2cccs2)no1 | 50.0* | -0.9% | 5.2% | 60.4*
CN(CCCNC(=O)c1cccc(N2CCCC2=O)c1)c1ccccc1 | 15.6* | 11.3% | -19.3% | 14.5
COc1ccc(Cc2cnc(N)s2)cc1 | 5.4 | -0.1% | 2.4% | 24.0
CC(C)NC(=O)N(C)C[C@@H]1Oc2c(NC(=O)C3CCOCC3)cccc2C(=O)N([C@@H](C)CO)C[C@H]1C | x | 1.8% | x | x
Cc1cc(C)n(-c2ccc(C(=O)Nc3nc4ccccc4s3)cc2)n1 | 19.8* | 5.9% | -1.3% | 26.0
Cc1cc(C(=O)Nc2ccc(C(=O)O)cc2)c(C)o1 | 6.5 | -0.1% | -12.1% | 8.7
COc1ccc(CCNC(=O)[C@H](C)NC(=O)N2CCn3c2nc2ccccc23)cc1OC | -2.7 | 0.8% | -7.7% | 18.8
Cc1ccc(NC(=O)Nc2ccc(Cl)cn2)cc1 | 39.4* | 0.7% | x | 43.9*
CN(C(=O)CSc1cc(C(=O)c2nccn2C)c2ccccc2n1)c1ccccc1 | -0.9 | -0.4% | -45.8% | 11.0
O=C(Nc1c(C(=O)Nc2ccc3c(c2)OCCO3)cnn1-c1ccccc1Cl)c1ccco1 | 76.5* | 1.0% | -19.6% | 149.5*
CCC(C)CCN1C(N(C)C)=NC[C@@H]1CC(C)C (stereo partly drawn) | x | 0.0% | x | x
Cc1ccc(Nc2nc(Cl)nc(NC(C)(C)C)n2)cc1 | 54.1* | -16.5% | -15.2% | 60.2*
O=S1(=O)CCC(NC(=S)Nc2ccccc2)C1 (stereo not drawn) | -1.6 | -0.3% | 1.8% | -6.4
COc1ccc(NC(=O)OC(CN2CCCCC2)C(F)(F)F)cc1 (stereo not drawn) | 21.4* | -10.3% | 17.4% | 21.1
CSCC[C@H](NC(=O)[C@H](CC(C)C)NC(=O)[C@H](CO)NC(=O)[C@H](CCC(=O)O)NC(=O)[C@H](CC(C)C)NC(=O)[C@H](Cc1ccc(O)cc1)NC(=O)[C@H](CCCCN)NC(=O)[C@H](CCCCN)NC(=O)[C@H](C)NC(=O)[C@H](CO)NC(=O)[C@H](CC(C)C)NC(=O)[C@H](CCC(N)=O)NC(=O)CNC(=O)[C@H](CC(C)C)NC(=O)[C@H](CC(C)C)NC(=O)[C@H](CCCCN)NC(=O)[C@H](CO)NC(=O)[C@H](Cc1ccccc1)NC(=O)[C@H](CC(=O)O)NC(=O)[C@H](CO)NC(=O)[C@@H](NC(=O)[C@H](Cc1ccccc1)NC(=O)[C@@H](NC(=O)CNC(=O)[C@H](CC(=O)O)NC(=O)[C@H](C)NC(=O)[C@@H](N)Cc1cnc[nH]1)C(C)C)[C@@H](C)O)C(N)=O | -7.8 | x | x | -5.2
c1ccc(-c2cc(-c3ccc(N4CCOCC4)cc3)nc3ccccc23)cc1 | 13.5* | -9.7% | 6.0% | -9.4
SMILES | CHX counter | SARS PLpro yeast | NS1 function inh | Shiga inhibitor
COC(=O)C(Cc1ccc(OC(=O)c2ccc(C)cc2)cc1)N1Cc2ccccc2C1=O (stereo not drawn) | 57.1* | -8.8% | 7.5% | 89.4*
Cc1nn(C(=O)c2c([N+](=O)[O-])cnn2C)c(C)c1Cl | -1.9 | 5.0% | -3.8% | 24.0
COc1ccc(OC)c(NC(=O)CSCC(=O)O)c1 | -1.2 | 4.2% | 6.7% | -14.6
O=C(NCc1ccco1)c1cc(-c2ccc(F)cc2)on1 | 58.7* | -0.8% | 0.5% | 91.7*
Clc1ccc(-c2noc(CCCOc3ccccc3)n2)cc1 | 7.8 | 1.4% | -5.4% | 6.4
Cc1ccc(Nc2c([N+](=O)[O-])c(=O)oc3ccccc23)cc1 | -10.6 | 0.0% | -0.4% | -5.7
Cc1cccc(N2C(=O)C(Oc3ccc(Cl)cc3Cl)C2C=O)c1C (stereo not drawn) | -1.8 | -90.8% | -26.1% | -14.8
O=C(NCCc1ccccc1)c1cc2ncc(Br)cn2n1 | 26.4* | 1.4% | -2.6% | 45.9
O=C(CNC1CCCCC1)Nc1cc(S(=O)(=O)N2CCOCC2)ccc1Cl | -2.2 | -0.9% | x | 1.9
O=c1c2ccccc2ncn1CCCSc1ccc(Cl)cc1 | -2.6 | -6.4% | -87.7% | -4.6
Cc1occc1C(=O)N/N=C/c1ccccc1[N+](=O)[O-] | 61.8* | -0.7% | -10.0% | 64.5*
O=S(=O)(Nc1ccn(-c2ccccc2)n1)c1ccc(Br)cc1 | 16.0* | -25.9% | -29.0%[9.22 µM] | 42.4
O=C(Nc1c(F)cc(F)cc1Br)c1cccnc1 | -1.7 | 2.6% | 1.9% | 26.9
CCCCOc1ccc(-c2nnn(C(C)(C)C(=O)OC)n2)cc1 | 32.0* | -9.1% | -33.6% | 56.7*
Cc1ccc(NC(=O)CN(C)S(=O)(=O)c2cccs2)cc1F | 37.6* | -6.6% | -2.4% | 75.2*
O=C(/C=C/c1ccccc1O)c1ccco1 | 30.3* | -7.1% | -65.4% | 60.6*
c1ccc(-c2nc(-c3ccncc3)no2)cc1 | 69.6* | x | -11.6% | 148.1*
COc1cc(C2Nn3c(nnc3-c3ccccc3OC)S2)ccc1O (stereo not drawn) | -3.7 | 14.0% | 2.5% | -13.2
COc1ccc(C2/C=C\CN(Cc3ccccc3)C(C)C(=O)N2Cc2ccc(F)cc2)cc1 (stereo not drawn) | 36.2* | x | x | 61.9*
Cc1cccc(C(=O)n2c(=S)nc3cc(C)ccn32)c1 | 46.0* | -1.5% | 0.4% | 125.5*
CC(=O)N(C)c1ccc(NC(=O)/C=C/c2ccccc2Cl)cc1 | 80.4* | 3.5% | -7.0% | 41.1*
O=C(NC1CCCCC1)c1cc(-c2ccccc2Cl)on1 | 44.6* | 0.7% | -29.3% | 137.4*
NC(=S)Nc1cccc(-c2n[nH]c(=S)o2)c1 | -2.7 | -0.7% | 4.3% | -2.3
COc1ccc(-c2csc(NC(=O)c3ccccc3Br)c2C(=O)O)cc1 | -2.2 | -0.6% | -32.6% | 3.7
O=C(OCc1ccccc1)c1cn(-c2ccccc2)nc1-c1ccncc1 | 4.7 | -34.4% | -7.8% | 7.4
SMILES | CHX counter | SARS PLpro yeast | NS1 function inh | Shiga inhibitor
Cc1cc(C(=O)N(C)C)sc1-c1ccccc1 | 63.3* | -87.4% | -54.0% | 71.2*
Cc1cc2ncc(-c3ncc(C(F)(F)F)cc3Cl)cn2n1 | 15.1* | -4.7% | -1.2% | 10.1
O=C(CSC1=NCCN1)c1ccccc1 | x | x | -3.8% | x
COc1cc(/C=N/Nc2nc3ccccc3s2)ccc1OC(=O)c1ccccc1F | 43.2* | 6.8% | -3.2% | +
O=C(Nc1ccccc1Cl)Nc1ccccc1Cl | 21.1* | -0.1% | -5.1% | 31.5
CCC1=[N+](C)CCn2c(C)ccc21 | -3.2 | 0.5% | -45.3% | -5.3
CC(C)C(=O)Nc1ccc(NC(=O)c2ccccn2)cn1 | 26.5* | 0.6% | -6.2% | 41.6*
COc1ccc(-c2cc(C(=O)N3CCCCCC3)no2)cc1OC | 30.4* | -1.9% | -6.6% | 51.7*
COc1ccccc1OCC(=O)/C=C1/N(C)c2ccccc2C1(C)C | 9.1 | 0.7% | -4.0% | 11.3
CCn1c(COc2ccc(=O)n(-c3ccccc3)n2)n[nH]c1=S | -5.6 | 3.5% | x | -5.3
O=C(Nc1ccc(Br)cc1)N1CCCCC1 | 42.4* | -5.4% | -8.4% | 139.5*
O=C(NCC(=O)N1CC(O)CC1C(=O)N1CC(O)CC1C(=O)OCc1ccccc1)OCc1ccccc1 (stereo not drawn) | 20.1 | -2.1% | x | 87.7*

Screening results from PubChem BioAssay.
